Experimental findings from PubChem BioAssay (NCATS) are described below.

In test [1] the target is Protein phosphatase 1D (Homo sapiens) (UniProt O15297). As to the kind of experiment: RapidFire Mass Spectrometry qHTS Assay for Modulators of WT P53-Induced Phosphatase 1 (WIP1) (AID 1347424).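 Note: amount of dephosphorylated VEPPL-S-QETFS peptide product formed by WIP1; series mostly up to about 63 µM.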 A digest of the protocol: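 10 nM WIP1 preincubated with compounds 1 hr at room temperature in pH 7.5 Tris buffer with 30 mM MgCl2, 1 mM TCEP; 2 uM VEPPL-pS-QETFS phosphopeptide for 5 min, formic acid quench; dephosphorylated product quantified by RapidFire MS against labelled standard.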
Chain of Protein phosphatase 1D (Homo sapiens) (O15297 whole entry, looked up): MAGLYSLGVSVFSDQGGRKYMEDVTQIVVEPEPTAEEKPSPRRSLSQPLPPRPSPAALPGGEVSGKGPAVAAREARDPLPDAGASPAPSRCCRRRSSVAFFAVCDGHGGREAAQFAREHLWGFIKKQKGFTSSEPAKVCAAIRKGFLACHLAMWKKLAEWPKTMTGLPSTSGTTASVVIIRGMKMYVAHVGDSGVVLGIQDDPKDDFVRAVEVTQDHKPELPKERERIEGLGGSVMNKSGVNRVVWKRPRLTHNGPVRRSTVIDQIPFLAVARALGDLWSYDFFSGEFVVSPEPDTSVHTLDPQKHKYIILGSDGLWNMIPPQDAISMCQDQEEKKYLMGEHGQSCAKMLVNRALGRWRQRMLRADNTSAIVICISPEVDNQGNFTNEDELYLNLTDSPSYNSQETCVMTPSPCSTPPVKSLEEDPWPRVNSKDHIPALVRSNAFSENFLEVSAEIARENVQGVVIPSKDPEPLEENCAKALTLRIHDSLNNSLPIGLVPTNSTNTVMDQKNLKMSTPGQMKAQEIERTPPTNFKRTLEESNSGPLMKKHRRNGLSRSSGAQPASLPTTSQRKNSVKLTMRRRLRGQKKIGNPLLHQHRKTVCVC
Background: In qHTS, concentration-response curves come from the screen itself.

For test [2] the target is unchanged. As to the kind of experiment: Rhodamine-PBP qHTS Assay for Modulators of WT P53-Induced Phosphatase 1 (WIP1) (AID 1347425). Put shortly:
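Read-out: Rhodamine-PBP fluorescence (ex 525/em 598 nm) for released Pi, read each minute for 11 min after adding 10 uM VEPPL-pS-QETFS; signal taken as f1 minus pre-substrate f0. Enzyme 5 nM WIP1 with 1 hr room-temperature compound preincubation.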

A short description of test [3]: Primary qHTS for Huh7 cytotoxicity: counterscreen for inhibitors of MERS-S pseudotyped particle cell entry (AID 1479147; calls by dose curve).
Test [4] can be described thus: Primary qHTS for Vero E6 cytotoxicity: counterscreen for inhibitors of SARS-S pseudo-typed particle cell entry (AID 1479150; calls by dose curve).
A short description of test [5]: Primary qHTS for inhibitors of La Crosse Virus (LACV) - induced cell death in SH-SY5Y cells (AID 1508616).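 Note: top concentration of the series differs between compounds; higher means more rescue of cells from virus-induced death.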 A digest of the protocol:
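SH-SY5Y cells (6000/well) plated 24 h, then given compounds by pin transfer and LACV at 0.01 MOI for 6 days at 37C. Viability measured by ATPLite luminescence, normalized to infected DMSO and uninfected DMSO.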

Test [6] concerns the target Calcium and integrin-binding protein 1 (Homo sapiens) (UniProt Q99828). The test can be described thus: Primary qHTS for Identification of Calcium Integrin Binding Protein 1 (CIB1) Competitor (AID 1508620).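 Note: GST tagged CIB1 binding a fluorescein labelled alphaIIb integrin peptide tracer; top concentration of the series differs between compounds.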 Put shortly:
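Fluorescence polarization competition: GST-tagged CIB1 (1 uM final) preincubated with compound 15 min at room temperature, then FITC-labelled alphaIIb peptide (100 nM final) added. After 15 min at room temperature, polarization read at Ex 480/Em 540.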

Test [7] has as its target Cytochrome P450 2D6 (Homo sapiens) (UniProt P10635). As to the kind of experiment: Cytochrome P450 family 2 subfamily D member 6 (CYP2D6) small molecule antagonists: luciferase biochemical (cell-free) qHTS assay (AID 1645840; active = well fitted curve in the direction sought with a large enough effect in the repeat runs; an effect the other way counts as inactive or inconclusive; note: nearly all actives have a fitted effect of over 55% in size; note: potency is the fitted concentration of half-maximal effect). Put shortly:
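P450-Glo luminescent screen: recombinant CYP2D6 enzyme–proluciferin substrate mix preincubated with compound 10 min at room temperature, then NADPH regeneration added for 1 h at room temperature. Detection reagent added for 20 min; luciferin light read as relative luminescence units.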

A short description of test [8]: Primary qHTS for small molecule stabilizers of the endoplasmic reticulum resident proteome: Secreted ER Calcium Modulated Protein (SERCaMP) assay (AID 1508630). Put shortly: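 GLuc-SERCaMP-expressing SH-SY5Y cells, pretreated 16 h with compound, are challenged with thapsigargin to empty ER calcium stores; after 4 h, coelenterazine is added directly to the medium and luminescence is imaged.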

A short description of test [9]: A High-Content qHTS Against Drug Library for the Identification of Small Molecules that Inhibit DYT1 Early Onset Primary Dystonia-Associated Cell Pathology (AID 1645839; calls by dose curve; note: series mostly up to about 46 µM). Put shortly: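 Flp-In T-REx 293 cells with tetracycline-inducible EGFP-delE hTOR1A (WT EGFP-hTOR1A as reference), 800 cells/well; compound added with tetracycline, 48 h at 37 C. Fixed, permeabilized cells imaged; %pathology (punctate TorsinA) primary, cell count counterscreen.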

Test [10] in a line: Confirmatory qHTS for small molecule stabilizers of the endoplasmic reticulum resident proteome: Secreted ER Calcium Modulated Protein (SERCaMP) assay (AID 1508628). Note: potency is the fitted concentration of half-maximal effect; nearly all actives have a fitted effect of over 40% in size. Put shortly: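 SH-SY5Y cells stably expressing GLuc-SERCaMP, treated 16 h with compound (primary 1.53, 7.67, 38.3 uM; confirmation 11 concentrations, up to 76.6 uM), then 100 nM thapsigargin for 4 h. Secreted Gaussia luciferase in medium read by coelenterazine luminescence.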

Test [11] is described as follows: Primary qHTS for inhibitors of MERS-S pseudo-typed particle cell entry (AID 1479149; calls by dose curve; note: series mostly up to about 57 µM; nearly all actives have a fitted effect of over 60% in size).

Records with an inconclusive call do not appear. Unmarked numbers belong to inactive results. The source made the active and inactive calls. Unless noted, calls come from the whole dose curve; as a rule, active = well fitted curve in the direction sought with a large enough effect; inconclusive = small, poorly fitted or top-dose-only effect, or another doubt; inactive = no such curve, though single readings can be large; an effect the other way counts as inactive or inconclusive.

Chain of Cytochrome P450 2D6 (Homo sapiens) (P10635 whole entry, looked up): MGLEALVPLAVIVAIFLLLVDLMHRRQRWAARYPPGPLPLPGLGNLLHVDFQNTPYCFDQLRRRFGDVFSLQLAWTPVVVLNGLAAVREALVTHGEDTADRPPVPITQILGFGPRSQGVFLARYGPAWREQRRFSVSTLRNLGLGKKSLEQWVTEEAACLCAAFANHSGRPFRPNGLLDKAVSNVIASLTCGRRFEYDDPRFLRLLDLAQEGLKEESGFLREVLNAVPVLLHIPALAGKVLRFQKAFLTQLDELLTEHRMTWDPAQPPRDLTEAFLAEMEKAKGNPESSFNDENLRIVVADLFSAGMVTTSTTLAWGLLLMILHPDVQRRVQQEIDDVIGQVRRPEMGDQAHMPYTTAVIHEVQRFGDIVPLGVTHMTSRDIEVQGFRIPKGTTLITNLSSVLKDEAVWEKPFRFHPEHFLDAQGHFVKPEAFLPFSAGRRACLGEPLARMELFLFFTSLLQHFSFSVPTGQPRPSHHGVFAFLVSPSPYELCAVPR
Chain of Calcium and integrin-binding protein 1 (Homo sapiens) (Q99828 whole entry, looked up): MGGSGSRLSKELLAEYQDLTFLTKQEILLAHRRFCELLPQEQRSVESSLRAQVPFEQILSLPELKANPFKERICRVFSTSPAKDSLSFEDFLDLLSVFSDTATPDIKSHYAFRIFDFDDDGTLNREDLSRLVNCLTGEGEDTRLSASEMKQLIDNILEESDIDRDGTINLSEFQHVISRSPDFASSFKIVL

`CCC(=O)C(CCN(C)C)(c1ccccc1)c1ccccc1`: the Potency entry in [1], in test [3], in test [4] and in test [6] was “inactive” each time. In addition, the compound was classed as inactive in test [2] and in test [5]. The Potency in test [7] was 5.49 µM (active).
`Clc1ccc(CO/N=C(\Cn2ccnc2)c2ccc(Cl)cc2Cl)c(Cl)c1`: the Potency result in test [1], in test [3], in test [4] and in test [6] was “inactive” in each case. Further, the compound was classed as inactive in test [2] and in [5].
Turning to `CC(=O)OC1(c2ccccc2)CCN(CCc2ccccc2)CC1`, the Potency result in test [1] and in test [6] was “inactive” throughout. Further, the call in [2], in test [5] and in test [8] was inactive.
For the compound `C[C@]12Cc3nonc3C[C@@H]1CC[C@@H]1[C@@H]2CC[C@@]2(C)[C@H]1CC[C@]2(C)O`, the Potency entry in [1], in [3], in test [4], in test [6] and in test [7] was “inactive” throughout. Further, the compound was classed as inactive in test [2], in [5], in [8] and in test [9].
With `CC[C@H](O)C(C[C@H](C)N(C)C)(c1ccccc1)c1ccccc1`, the Potency entry in test [1] and in [6] was “inactive” in each case. In addition, the outcome in test [2] and in test [5] was inactive. Moreover, in [10], the Potency is 50.1 µM (active).
As to `CC(Cc1ccccc1)NCCCCl` (centres undefined), the Potency result in [1], in [3], in test [11], in [4] and in test [6] was “inactive” throughout. Besides, the compound was called inactive in [2], in test [5] and in [9]. Also, in test [7], the Potency is 1.23 µM (active).
As for `C[C@]12CC[C@H]3[C@@H](CC=C4C[C@@H](O)CC[C@@]43C)[C@@H]1CC[C@@H]2O`, the Potency result in [1], in test [6] and in [7] was “inactive” each time. Further, the outcome in [2], in test [5], in test [8] and in test [9] was inactive.
As to `Oc1c(Br)cc(Br)cc1Br`, the Potency entry in [1] and in test [6] was “inactive” in each case. The call in test [2], in test [5], in [8] and in test [9] was inactive.
As to `C[C@]12C=CC(=O)C=C1CC[C@@H]1[C@@H]2CC[C@@]2(C)[C@H]1CC[C@]2(C)O`, the Potency result in test [1] and in test [6] was “inactive” in each case. For the same compound, the outcome in test [2], in test [5], in [8] and in test [9] was inactive.
For the compound `CCN1CCCC1CNC(=O)C(O)(c1ccccc1)c1ccccc1` (centres undefined), the Potency result in test [1] and in test [6] was “inactive” in each case. In addition, the call in test [2], in test [5], in test [8] and in [9] was inactive. Moreover, the Potency in [7] was 3.09 µM (active).
On to `O=C(CBr)Nc1ccc(Cl)cc1C(=O)c1ccccc1F`, for which the Potency result in test [1] and in test [6] was “inactive” in each case. Also, the result in [2], in [5], in test [8] and in test [9] was inactive.
Consider `C1CN2CCC1CC2`, for which the Potency result in [1], in [6] and in [7] was “inactive” in each case. Moreover, the result in [2], in test [5], in [8] and in [9] was inactive.
For the compound `CCOC(=O)NC(C)(C)Cc1ccc(Cl)cc1`, the Potency entry in [1], in test [6] and in test [7] was “inactive” in each case. The result in [2], in test [5], in test [8] and in [9] was inactive.
Turning to `CCCOC(=O)Cc1ccc(OCC(=O)N(CC)CC)c(OC)c1`, the Potency result in test [1] and in [6] was “inactive” throughout. The result in [2], in [5], in [8] and in [9] was inactive.
In the case of `ClC1=C(Cl)C2(Cl)C(CBr)CC1(Cl)C2(Cl)Cl` (centres undefined), the Potency result in test [1], in test [6] and in [7] was “inactive” in each case. Also, the outcome in test [2], in [5], in [8] and in test [9] was inactive.
In the case of `COc1ccc(OC)c(CC(C)N)c1` (centres undefined), the Potency entry in test [1] and in [6] was “inactive” each time. The call in test [2], in test [5], in [8] and in test [9] was inactive.
For `CC(C)NCC(O)c1ccc(N)c(C#N)c1` (centres undefined), the Potency result in test [1] and in [6] was “inactive” in each case. Moreover, the compound was classed as inactive in test [2], in [5] and in test [9].
With `CC(Cc1ccc2c(c1)OCO2)NO` (centres undefined), the Potency entry in test [1] and in test [6] was “inactive” in each case. The result in test [2], in test [5], in test [8] and in [9] was inactive. The Potency in test [7] is 61.1 µM (active).
With `COc1cc(CC#N)cc(OC)c1OC`, the Potency entry in test [1], in test [6] and in test [7] was “inactive” each time. The compound was classed as inactive in [2], in [5], in test [8] and in test [9].
`O=C(CCl)c1ccc(Cl)cc1Cl`: the Potency result in test [1], in [6] and in [7] was “inactive” each time. Moreover, the compound was classed as inactive in test [2], in test [5] and in test [8].
For the compound `COc1cc(CC(C)N)cc2c1OCO2` (centres undefined), the Potency result in test [1] and in test [6] was “inactive” each time. For the same compound, the compound was called inactive in test [2], in test [5], in test [8] and in [9].
Regarding `CCc1cc(OC)c(C[C@H](C)N)cc1OC`, the Potency entry in test [1] and in test [6] was “inactive” each time. Further, the outcome in [2], in [5] and in [9] was inactive.
On to `COCC(=O)N(c1c(C)cccc1C)C(C)C(=O)OC` (centres undefined), for which the Potency result in test [1] and in test [6] was “inactive” throughout. In addition, the compound was called inactive in test [2], in [5], in test [8] and in test [9].
Consider `CN1C(=O)CN=C(c2ccccc2)c2cc(Cl)ccc21`, for which the Potency result in [1] and in [6] was “inactive” throughout. For the same compound, the outcome in test [2], in [5] and in test [9] was inactive.
For the compound `CN(C)CCc1c[nH]c2ccccc12`, the Potency result in test [1] and in [6] was “inactive” throughout. Also, the call in test [2], in test [5], in test [8] and in test [9] was inactive. Moreover, the Potency in test [7] was 62.8 µM (active).
`C[C@@H]1CC[C@H]2[C@@H](C)C(=O)O[C@@H]3O[C@@]4(C)CC[C@@H]1[C@]32OO4`: the Potency result in test [1] and in test [6] was “inactive” in each case. Further, the outcome in [2], in test [5] and in [9] was inactive.
On to `O=C(O)CCCCCCNC1c2ccccc2CCc2ccccc21`, for which the Potency result in test [1] and in [6] was “inactive” throughout. The compound was classed as inactive in test [2], in test [5] and in [9].
Regarding `COc1cc(N)c(Cl)cc1C(=O)NC1CN2CCC1CC2` (centres undefined), the Potency result in test [1] and in test [6] was “inactive” throughout. For the same compound, the result in test [2], in test [5] and in [9] was inactive.
In the case of `COc1ccc2[nH]cc(CCN(C(C)C)C(C)C)c2c1`, the Potency result in [1] and in test [6] was “inactive” throughout. Moreover, the call in [2], in test [5], in [8] and in [9] was inactive. The Potency in test [7] is 3.25 µM (active).
Consider `C[C@H](CN1CCOCC1)C(C(=O)N1CCCC1)(c1ccccc1)c1ccccc1`, for which the Potency entry in test [1] and in [6] was “inactive” each time. The compound was classed as inactive in test [2], in [5] and in test [9].
For the compound `ClCCCN1CCN(c2cccc(Cl)c2)CC1`, the Potency result in test [1] and in test [6] was “inactive” in each case. Also, the call in test [2], in [5], in test [8] and in [9] was inactive. Further, the Potency in [7] was 1.1 µM (active).
